Screen size: about 77,000 compounds; about 4,600 (6%) were called active. Another 1% or so got no clear call; they are omitted. This excerpt belongs to a sample that is enriched for actives. Unmarked numbers belong to inactive results.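 How the source made its calls: active means mean inhibition above about 93%, with at least 55% of replicates each passing it (limit read from the data, passing the limit was not always enough); inconclusive means only one of those two conditions holds; inactive means neither condition holds.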

This test can be described thus: growth inhibition of T. cruzi in host fibroblasts – cell-based, beta-gal Tulahuen parasites, NIH3T3 host, luminescence, primary screen (AID 624255). To be noted: T. cruzi beta-gal in NIH3T3, GalScreen luminescence, 90 h; at 8.34 µM; stronger effect = higher value.
On to `N#C[C@@H]1[C@H](c2ccc(C#Cc3ccccc3F)cc2)[C@H](CO)N1C(=O)C1CCCCC1`, for which the inhibition was 83.3%.
`N#Cc1cccc(-c2ccc([C@H]3[C@@H](CO)N4CCCCN(C(=O)Nc5ccccc5)C[C@H]34)cc2)c1`: the inhibition was 75.3%.
The result for `Cc1ccccc1-c1ccc2c(c1)O[C@H](CN(C)C)[C@H](C)CN([C@@H](C)CO)S2(=O)=O` reads 15.2%; that for `CN(C)C(=O)c1ccc(-c2ccc([C@@H]3[C@@H](CO)N4CCCCN(Cc5cncnc5)C[C@@H]34)cc2)cc1`, 55.5%; that for `C[C@@H]1CN([C@@H](C)CO)C(=O)c2cc(NC(=O)C3CCCCC3)ccc2O[C@@H](C)CCCCO[C@H]1CN(C)Cc1ccncc1`, 106% (active).
The same measure for `CC(C)C#Cc1ccc2c(c1)O[C@H](CN(C)CC1CCOCC1)[C@@H](C)CN([C@H](C)CO)S2(=O)=O`: 93.8%; for `COc1ccc(S(=O)(=O)N2CCCCN3[C@H](CO)[C@@H](c4ccc(C#CC(C)C)cc4)[C@H]3C2)cc1`: 106% (active); for `CC(=O)N1[C@H](C(=O)N(C)C)[C@@H](CO)[C@@H]2Cn3c(ccc(-c4ccccc4)c3=O)[C@@H]21`: 16.7%.
Regarding `CCC(=O)N(C)C[C@H]1Oc2cc(C#CC3CCCC3)ccc2S(=O)(=O)N([C@H](C)CO)C[C@@H]1C`, the inhibition was 86.4%.
Regarding `CCC(=O)N1CCCCN2[C@H](CO)[C@@H](c3ccc(-c4cccnc4)cc3)[C@H]2C1`, the inhibition was 88.7%.
The result for `CCC(=O)N1C[C@@H](C)[C@H](OC)CN(C)C(=O)c2ccc(NC(=O)Nc3ccccc3)cc2OC[C@@H]1C` reads 13.5%; that for `CC(=O)N1CC[C@@H]2[C@@H](CO)N(C)c3ccc(-c4ccc(C#N)cc4)cc3[C@@H]21`, 52.3%; that for `C[C@@H]1CN([C@@H](C)CO)S(=O)(=O)c2ccc(C#CC3CCCC3)cc2O[C@H]1CN(C)S(C)(=O)=O`, -41.8%.
`O=C(NCC1CC1)[C@@H]1[C@@H](CO)[C@@H]2Cn3c(ccc(C4=CCCC4)c3=O)[C@H]1N2CCC(F)(F)F`: the inhibition is -0.412%.
`CN1CCN(C(=O)C[C@@H]2C[C@@H]3c4cc(NC(=O)c5ccc6c(c5)OCO6)ccc4O[C@@H]3[C@H](CO)O2)CC1`: the inhibition was 8.43%.
As for `O=C(Nc1ccc(-c2ccccc2)cc1)[C@H]1[C@H](CO)[C@H]2Cn3c(cccc3=O)[C@H]2N1CC1CC1`, the inhibition is 170% (active).
With `CCS(=O)(=O)Nc1ccc2c(c1)C(=O)N(C)[C@H]1CC[C@H](CC(=O)Nc3ccccc3)O[C@@H]1CO2`, the inhibition is 49.6%.
With `C/C=C/c1ccc([C@H]2[C@H]3CN(S(=O)(=O)c4ccccc4)CCCCN3[C@H]2CO)cc1`, the inhibition was 123% (active).
On to `COCC(=O)Nc1ccc2c(c1)C(=O)N(C)C[C@@H](OC)[C@H](C)CN(C(=O)CC1CC1)[C@H](C)CO2`, for which the inhibition is 34.9%.
For the compound `O=C(N[C@H]1C=C[C@@H](CC(=O)N2CCN(c3ccccc3)CC2)O[C@@H]1CO)c1ccncc1`, the inhibition was -7%.
The result for `COc1ccccc1C#Cc1ccc([C@@H]2[C@@H](CO)N3CCCCN(S(C)(=O)=O)C[C@@H]23)cc1` reads 77.3%; that for `COCC(=O)Nc1ccc2c(c1)[C@@H]1C[C@H](CC(=O)NCc3ccc(Cl)cc3)O[C@H](CO)[C@@H]1O2`, 0.832%.
As for `COc1cccc(NC(=O)C[C@H]2CC[C@@H]3[C@H](COc4ccc(NC(C)=O)cc4C(=O)N3C)O2)c1`, the inhibition is -37.9%.
As to `CO[C@@H]1CN(C)C(=O)c2cc(NC(=O)c3ccccc3)ccc2OC[C@H](C)N(C(=O)CN(C)C)C[C@H]1C`, the inhibition was -60.5%.
The same measure for `CC(C)NC(=O)N(C)C[C@H]1OCCCC[C@@H](C)Oc2ccc(NC(=O)Nc3cccc4ccccc34)cc2C(=O)N([C@H](C)CO)C[C@@H]1C`: 33.3%; for `COc1ccc(S(=O)(=O)N(C)C[C@@H]2OCc3ccccc3-c3ccccc3C(=O)N([C@@H](C)CO)C[C@@H]2C)cc1`: 28.9%; for `CCCC#Cc1ccc([C@H]2[C@H](CO)N3CCCCN(S(=O)(=O)CC)C[C@@H]23)cc1`: 47.8%.
In the case of `Cn1cnc(CCNC(=O)C[C@H]2CC[C@@H]3[C@H](COC[C@@H](O)CN3C(=O)Nc3ccc(Cl)cc3)O2)c1`, the inhibition is 33%.
`C[C@@H](NC(=O)C[C@@H]1CC[C@@H]2[C@H](COC[C@@H](O)CN2C(=O)Nc2cccc(F)c2)O1)c1ccccc1`: the inhibition is 21.9%.
The same measure for `CCC(=O)N1[C@@H]2c3ccc(-c4cccnc4)c(=O)n3C[C@H]1[C@H](CO)[C@H]2C(=O)N1CCc2ccccc2C1`: 29.4%; for `C[C@@H](NC(=O)C[C@@H]1C[C@H]2c3cc(NC(=O)C4CCC4)ccc3O[C@H]2[C@@H](CO)O1)c1ccccc1`: -32.2%; for `C[C@@H]1CN([C@@H](C)CO)C(=O)c2cc(-c3ccc(F)cc3)cnc2O[C@H]1CN(C)C(=O)c1ccncc1`: 64.3%.
The result for `CC(=O)N(C)C[C@@H]1Oc2cc(-c3cccc(F)c3)ccc2S(=O)(=O)N([C@H](C)CO)C[C@H]1C` reads 31.3%; that for `O=C(Nc1ccc(C(F)(F)F)cc1)N[C@@H]1CC[C@H](CCNC(=O)c2ccccc2F)O[C@H]1CO`, -57%.
`C[C@@H]1CCCCO[C@@H](CN(C)CC2CC2)[C@H](C)CN([C@H](C)CO)C(=O)c2cc(NC(=O)C3CCCCC3)ccc2O1`: the inhibition is 102% (active).
For the compound `O=C(CN1CCOCC1)N1CCCCN2[C@H](CO)[C@H](c3ccc(Br)cc3)[C@H]2C1`, the inhibition was 36%.
As to `C[C@@H]1CN([C@@H](C)CO)S(=O)(=O)c2ccc(C#Cc3ccc(F)cc3)cc2O[C@H]1CN(C)C(=O)NC1CCCC1`, the inhibition was 114% (active).
For `COc1ccc(NC(=O)N[C@H]2CC[C@@H](CCNC(=O)c3cc(Cl)cc(Cl)c3)O[C@H]2CO)cc1`, the inhibition was -22.3%.
Regarding `COc1ccc(-c2ccc3c(c2)[C@@H]2[C@@H](CCN2C(=O)c2cccc(F)c2)[C@H](CO)N3)cc1`, the inhibition is 29.7%.
The result for `CC(C)(C)[S@](=O)N1Cc2cc(C(=O)N3CCCCC3)nc(-c3cccc(-c4ccccc4F)c3)c2[C@@H]1CCO` reads 23.3%; that for `Cc1ccc(S(=O)(=O)Nc2ccc3c(c2)C(=O)N([C@H](C)CO)C[C@@H](C)[C@@H](CN(C)C(=O)CCC(F)(F)F)OCCCC[C@@H](C)O3)cc1`, 47.6%; that for `Cc1ccc(S(=O)(=O)N(C)C[C@@H]2OCCCC[C@@H](C)Oc3ccc(NS(=O)(=O)c4ccc(F)cc4)cc3C(=O)N([C@H](C)CO)C[C@H]2C)cc1`, 110% (active).
As for `CNC[C@H]1OCCCC[C@@H](C)Oc2ccc(NC(=O)Nc3ccc(C(F)(F)F)cc3)cc2C(=O)N([C@H](C)CO)C[C@H]1C`, the inhibition is 69.3%.
In the case of `CC(C)NC(=O)Nc1ccc2c(c1)C(=O)N([C@H](C)CO)C[C@H](C)[C@H](CN(C)C(=O)Nc1ccc(C(F)(F)F)cc1)OCCCC[C@@H](C)O2`, the inhibition was 104% (active).
With `O=C(CN1CCOCC1)NCC[C@H]1CC[C@@H](NC(=O)Nc2ccc(Cl)cc2)[C@@H](CO)O1`, the inhibition was 46.9%.
Consider `COc1ccc(NC(=O)Nc2ccc3c(c2)C(=O)N([C@H](C)CO)C[C@@H](C)[C@H](CN(C)C(=O)Nc2ccc(C(F)(F)F)cc2)OCCCC[C@@H](C)O3)cc1`, for which the inhibition was 121%.
On to `COc1ccc(S(=O)(=O)N2CCCCN3[C@@H](CO)[C@@H](c4ccc(C#CCC(C)C)cc4)[C@@H]3C2)cc1`, for which the inhibition is 34.4%.
As to `COC(=O)C[C@@H]1CC[C@H]2[C@@H](COC[C@H](O)CN2C(=O)Nc2ccccc2OC)O1`, the inhibition is -19.2%.
Turning to `COc1ccccc1C(=O)Nc1ccc2c(c1)C(=O)N(C)C[C@@H](OC)[C@@H](C)CN(CC1CC1)[C@@H](C)CO2`, the inhibition is 21.2%.
Take `O=C(CCN1CCCCC1)NCC[C@H]1CC[C@@H](NC(=O)C2CCOCC2)[C@H](CO)O1`: the inhibition was 26.2%.
In the case of `CCCN(C)C[C@H]1Oc2cc(C#CCC(C)C)ccc2S(=O)(=O)N([C@H](C)CO)C[C@H]1C`, the inhibition is 75.8%.
Turning to `COc1cccc(NC(=O)Nc2ccc3c(c2)C(=O)N(C)[C@@H]2CC[C@@H](CC(=O)NCCc4ccccc4)O[C@H]2CO3)c1`, the inhibition was 52.2%.
Take `C[C@@H](O)C#Cc1ccc([C@H]2[C@H](CO)N3CCCCN(C(=O)c4ccc(F)cc4)C[C@@H]23)cc1`: the inhibition is -25.9%.
Take `COCC(=O)N1CCCCN2[C@H](CO)[C@H](c3ccc(C#Cc4ccc(OC)cc4)cc3)[C@H]2C1`: the inhibition is 72.8%.
The result for `C[C@@H]1CCCCO[C@H](CN(C)S(=O)(=O)c2ccc(F)cc2)[C@H](C)CN([C@@H](C)CO)C(=O)c2cc(NS(=O)(=O)c3ccccc3)ccc2O1` reads 112% (active).
Turning to `COCc1cn(CC[C@H]2CC[C@H](NC(=O)Nc3ccc4c(c3)OCO4)[C@@H](CO)O2)nn1`, the inhibition was -12.8%.
Turning to `CCC(=O)N1CC[C@@H]2[C@@H](CO)N(C)c3ccc(-c4cccc(OC)c4)cc3[C@@H]21`, the inhibition is 104% (active).
For the compound `COc1ccc(S(=O)(=O)N(C)C[C@@H]2OCCCC[C@H](C)Oc3ccc(NC(=O)NC4CCCCC4)cc3C(=O)N([C@H](C)CO)C[C@H]2C)cc1`, the inhibition is 94%.
As for `C[C@@H]1CN([C@H](C)CO)C(=O)c2cc(NC(=O)Nc3ccc(F)cc3)ccc2O[C@@H](C)CCCCO[C@H]1CN(C)Cc1ccc(Cl)c(Cl)c1`, the inhibition was 102% (active).
The result for `Cc1ccccc1S(=O)(=O)N[C@H]1CC[C@@H](CCn2cc(Cc3ccccc3)nn2)O[C@H]1CO` reads -21.8%; that for `O=C(C[C@H]1C=C[C@H](NC(=O)C2CCOCC2)[C@@H](CO)O1)NCC1CC1`, -20.7%.

As a reminder, the inhibition is the relative decrease from the control value, in per cent.

Source of the values: PubChem BioAssay AID624255 (Broad Institute, 2012).
